Compound activity as filed in PubChem.
NPSR antag = neuropeptide S receptor (human) antagonism, cAMP; Q6W5P4; CHO-NPSR cells, cAMP TR-FRET, antagonist mode; Potency, µM (doses to about 38.3 µM), actives largely listed as inhibitors; 220,000 tested, 1% active; further: nearly all actives have a fitted effect of over 50% in size
IMPase Li inh = cell-permeable IMPase inhibitors with lithium potentiation; AID 1457; CHO-M1 cells, IP1 TR-FRET (IP-One), carbachol + lithium; Potency, µM (highest dose often 59.4 µM), hits mostly inhibitors; 210,000 tested, 0.35% active;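 further: IP1 builds up when IMPase is blocked and the TR-FRET signal falls; nearly all actives have a fitted effect of over 50% in size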
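IP1 accumulation measured by competitive TR-FRET in lysed CHO-M1 cells after 30 min compound exposure at 37C, with a small lithium addition to potentiate weak responses. Hill-equation AC50 from ratio and donor-channel data.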
HPGD block = blocks human HPGD enzyme activity | purified HPGD, NADH fluorescence kinetic, PGE2 substrate | Potency, µM, hits mostly inhibitors | 150,000 tested, 4.3% active | AID 894; active means well fitted inhibition curve with a large enough effect, not every such curve was filed as active; inconclusive means small, poorly fitted or top-dose-only effect, or another doubt; inactive means no such curve, though single readings can be large or run the other way
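NADH formation kinetics: reaction with 30 uM PGE2 and 1 mM NAD+ (final), 20 nM enzyme, Tris-HCl pH 8 with Tween 20, after 15 min compound preincubation at room temperature. Fluorescence change, last versus first of five reads.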
IMPase cell inh = IMPase inhibition in cells; P97697; CHO-M1 cells, IP1 accumulation, HTRF TR-FRET ratio; inhibition (IP1 accumulation), % at 46.1 µM; 120,000 tested, under 10 active; active means well fitted curve in the direction sought with a large enough effect in the signal ratio, not every such curve was filed as active; inconclusive means small, poorly fitted or top-dose-only effect, or a change in a side signal; inactive means no such curve, though single readings can be large or run the other way; the % refers to the signal ratio;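 further: cells stimulated with carbachol in lithium chloride buffer; higher means more IMPase inhibition seen as more IP1 and lower FRET ratio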
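Cellular IMPase inhibition is scored as a rise in cytosolic IP1, detected by competitive TR-FRET between d2-labelled IP1 and a europium anti-IP1 antibody. M1-expressing CHO cells were stimulated with carbachol for 30 min at 37C, with lithium (50 mM LiCl) present in the buffer.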
12-hLO inh = blocks human 12-lipoxygenase activity; P18054; purified 12-hLO, xylenol orange hydroperoxide absorbance; Potency, µM (top dose mostly 57.1 µM), actives largely listed as inhibitors; 150,000 tested, 0.12% active; further: nearly all actives have a fitted effect of over 55% in size
Target sequence (P18054 whole entry, looked up): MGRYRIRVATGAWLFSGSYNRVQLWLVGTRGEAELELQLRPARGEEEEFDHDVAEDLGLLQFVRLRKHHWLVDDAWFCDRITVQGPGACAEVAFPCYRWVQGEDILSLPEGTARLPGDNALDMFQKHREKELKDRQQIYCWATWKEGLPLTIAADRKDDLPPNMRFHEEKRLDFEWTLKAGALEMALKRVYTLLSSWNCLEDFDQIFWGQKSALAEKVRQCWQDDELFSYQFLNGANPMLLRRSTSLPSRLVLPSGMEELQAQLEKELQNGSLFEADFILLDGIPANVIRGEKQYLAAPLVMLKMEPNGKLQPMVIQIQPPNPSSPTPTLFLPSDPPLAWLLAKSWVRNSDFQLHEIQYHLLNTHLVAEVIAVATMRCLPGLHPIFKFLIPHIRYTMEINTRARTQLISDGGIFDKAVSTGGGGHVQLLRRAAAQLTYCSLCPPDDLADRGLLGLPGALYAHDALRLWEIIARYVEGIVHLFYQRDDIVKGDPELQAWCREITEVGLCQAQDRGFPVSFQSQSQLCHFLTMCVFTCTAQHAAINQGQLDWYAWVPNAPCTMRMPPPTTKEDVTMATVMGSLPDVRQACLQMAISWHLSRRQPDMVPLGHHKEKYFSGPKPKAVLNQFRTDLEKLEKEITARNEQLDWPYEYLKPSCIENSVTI
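Purified human 12hLO (150 nM final) was preincubated with compounds for 15 min at room temperature in 25 mM Hepes pH 7.0, 0.01% Triton X-100, then reacted with 40 uM arachidonic acid for 30 min. Hydroperoxide was detected with ferrous iron/xylenol orange.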
ALDH1A1 inh = ALDH1A1 (human) enzyme inhibition. Potency, µM (series often up to 75.3 µM), actives largely listed as inhibitors. Purified ALDH1A1, NADH fluorescence, propionaldehyde substrate. P00352. 220,000 tested, 7.3% active; active means well fitted inhibition curve with a large enough effect, not every such curve was filed as active; inconclusive means small, poorly fitted or top-dose-only effect, or another doubt; inactive means no such curve, though single readings can be large or run the other way
Numbers stand for hits; – = inactive; ? = inconclusive; · = not tested or not shown; [ ] = dose if it differs, or a comment. Sampled rows, rich in hits. Any-hit rate of the full collection: about 8.9%. Unless noted, the call rests on the fitted dose curve; in most records, active means well fitted curve in the direction sought with a large enough effect; inconclusive means small, poorly fitted or top-dose-only effect, or another doubt; inactive means no such curve, though single readings can be large; an effect the other way counts as inactive or inconclusive.

SMILES	NPSR antag	IMPase Li inh	HPGD block	IMPase cell inh	12-hLO inh	ALDH1A1 inh
O=C(C1CC1)N1CCc2cc(S(=O)(=O)NCC3COc4ccccc4O3)ccc21 (stereo not drawn)	–	–	–	–	–	–
O=C1C(=O)N(CCN2CCOCC2)C(c2ccccn2)/C1=C(/O)c1ccccc1 (stereo not drawn)	–	–	–	–	–	3.5µM
Cc1c(-c2ccccc2)sc(Br)c1C(=O)N1CCOCC1	–	–	1.58µM	–	–	–
c1ccc(-c2cnc(CSc3ncnc4sccc34)o2)cc1	–	–	3.2µM	–	–	–
Cc1ccc(-c2nnn(CC(=O)N(CCN3CCOCC3)C(C(=O)NC(C)(C)C)c3ccc(C)o3)n2)cc1 (stereo not drawn)	–	·	·	·	·	·
CCNC(=O)c1sc(=S)n(-c2ccc(C)cc2)c1N	–	–	35µM	–	–	13µM
COc1ccc(CCNC(=O)C2CCN(S(=O)(=O)c3cc(OC)ccc3OC)CC2)cc1	–	–	–	–	–	?
O=C(O)/C=C/C(=O)NCCNc1ncc(C(F)(F)F)cc1Cl	–	–	·	·	·	28.2µM
CC(C)c1nc(SCC(=O)N2CCCC2)c2ccccc2n1	?	–	–	–	–	3.2µM
COc1ccccc1/C=C/C=N/n1c(-c2ccc(Cl)cc2)n[nH]c1=S	–	·	·	·	·	11µM
CCOC(=O)c1ccc(-n2c(CN(CC)CC)nc3ccc([N+](=O)[O-])cc3c2=O)cc1	–	–	·	·	·	28µM
CC(C)(C)NC(=O)NC(=O)CSc1ncccn1	–	–	·	·	·	–
O=C(COC(=O)Cc1ccc(S(=O)(=O)N2CCOCC2)s1)Nc1ccc2c(c1)OCO2	–	–	–	–	–	20µM
CC(=O)C1=C(O)C(=O)N(c2cccnc2)C1c1ccc(Cl)cc1 (stereo not drawn)	–	6.3µM	–	–	–	?
CCCN1C(=O)/C(=C2\SC(N3CCCCC3)=NC2=O)c2ccccc21	?	–	–	–	–	?
COc1ccc(C2=NN(CC(=O)NCc3ccco3)C(=O)CC2)cc1	–	–	–	–	–	?
N#Cc1cc([N+](=O)[O-])ccc1N1CCN(c2ccccc2O)CC1	–	–	·	·	·	?
CCOc1ccc(S(=O)(=O)Nc2ccccc2C(=O)N2CCCC2)cc1	–	–	·	·	·	–
CC(C)COC(=O)NCC12C=CC(O1)C1C(=O)N(c3ccc(Cl)cc3)C(=O)C12 (stereo not drawn)	–	–	17.8µM	–	?	0.562µM
COC(=O)c1cc(C(=O)OC)cc(N2C(=O)CC(NNC(=O)c3ccc(C)cc3)C2=O)c1 (stereo not drawn)	–	–	14.1µM	·	–	–
CCOC(=O)c1ccc(NC(=S)Nc2ccc3[nH]c(=O)[nH]c3c2)cc1	–	·	·	·	·	?
Cc1ccc2cc(C#N)c(SCC(=O)NCC3CCCO3)nc2c1 (stereo not drawn)	?	10µM	–	?	–	–
COC(=O)c1c(-c2ccc(C)cc2)csc1NC(=O)c1c(-c2ccccc2)noc1C	–	–	?	–	–	?
COc1ccc(/C(O)=C2/C(=O)C(=O)N(Cc3cccnc3)C2c2ccccn2)cc1 (stereo not drawn)	–	–	–	–	–	–
Cc1cc(Cc2cc(C)c(N)cc2C)c(C)cc1N	–	–	·	·	·	22µM
SMILES	NPSR antag	IMPase Li inh	HPGD block	IMPase cell inh	12-hLO inh	ALDH1A1 inh
O=S(=O)(Nc1cccc(S(=O)(=O)N2CCOCC2)c1)c1ccc2c(c1)OCCO2	–	–	·	·	·	25µM
O=[N+]([O-])c1cccc(/C=N/Nc2nc(N3CCCCC3)nc(N3CCCCC3)n2)c1	–	–	·	·	·	–
COc1ccc(-n2c(SCC(=O)Nc3cc(C)on3)nc3c([nH]c4ccccc43)c2=O)cc1	?	5µM	·	·	·	?
Cc1ccc2nc(NC(=S)NC(=O)c3ccco3)sc2c1	–	12.6µM	–	·	–	?
CN(C)C1C(=O)C(C(N)=O)=C(O)[C@@]2(O)C(=O)C3=C(O)c4c(O)ccc(Cl)c4[C@@H](O)C3C[C@@H]12 (stereo partly drawn)	–	10µM	–	·	·	–
N#CC(=C1CCCC1)c1nc(-c2ccccc2O)cs1	?	–	?	?	–	25µM
CCOC(=O)/C=C(\C)N1N=C(c2ccccc2)CC1c1ccccc1 (stereo not drawn)	–	–	·	·	·	1µM
CC(=O)c1cccc(NC(=S)NC(=O)c2ccc(Br)cc2)c1	–	–	–	·	–	–
O=C(NCc1ccccc1)C1=C[C@@H](c2coc3ccccc3c2=O)C[C@@H](OCc2ccc(CO)cc2)O1	–	–	·	·	·	7.9µM
CN1CCN(CCCCOc2ccccc2C=O)CC1	–	–	·	·	·	22µM
COc1ccc(C2Sc3nncn3N2Cc2ccc(C#N)cc2)cc1 (stereo not drawn)	–	–	–	–	–	10µM
COc1ccc(CNC(=O)C/C(C)=N/NC(=O)Cc2ccc(OC)cc2)cc1	–	–	–	·	–	–
O=C(c1cc2ccccc2o1)N1CCCCCC1	–	–	7.94µM	–	–	?
Cc1ccc(Cn2nc(C)c(NC(=O)c3cc(C)no3)c2C)cc1	–	–	–	–	–	–
COc1ccc(NC(=O)CSc2nnc(C3CC3)n2N)cc1	–	–	–	–	–	–
CC1CN(C)C(c2ccccc2)C(C)C12NC(=O)NC2=O (stereo not drawn)	–	–	–	–	–	7.1µM
COc1ccccc1-n1nnnc1SCc1ccccc1	–	–	–	–	–	?
CCCCNC(=O)C(=O)N/N=C/c1cccc(Br)c1	–	–	–	·	–	–
O=c1cc(-c2c(F)c(F)c(F)c(F)c2F)oc2ccccc12	?	–	–	–	–	15.8µM
CCOC(=O)c1sc(N2N=C(C)/C(=C\c3ccc(OCC(=O)OC)cc3)C2=O)nc1C	–	–	28µM	–	–	14µM
CCOc1ccc2nc(SCC(=O)N3c4ccccc4Sc4ccccc43)c(C#N)cc2c1	–	–	–	·	–	–
CNC(=O)c1c(NC(=O)c2nc3ccccc3s2)sc2c1CCC2	?	–	28µM	–	–	?
CCCC(=O)Nc1nc2ccc(OCC)cc2s1	–	–	–	–	–	–
Cc1cc(C)nc(/N=C(\N)Nc2ccc3c(c2)OCCO3)n1	–	–	·	·	·	–
O=C1C(=O)c2c(C(=O)c3ccccc3)coc2-c2ccccc21	–	–	22µM	–	–	?
COCCOC(=O)c1c(NC(=O)CNCc2ccco2)sc(C(N)=O)c1C	–	–	·	·	·	10µM
COC(=O)c1c(-c2cccc(C)c2)csc1NC(=O)C1CCCO1 (stereo not drawn)	–	–	·	·	·	?
Cc1ccc(OCC(=O)N2CCCCC2)c(Br)c1	–	–	15.8µM	–	–	–
O=C(c1noc2c1CCc1ccccc1-2)N1CCCc2ccccc21	?	–	–	–	–	13µM
COc1ccc(NCc2nnc(SCC(=O)Nc3ccc(OC)cc3)n2C)cc1	–	–	·	·	·	–
